# BAZ2B inh = blocks human BAZ2B | Q9UIF8 | AlphaScreen BAZ2B-H3K14Ac peptide displacement | Potency, µM (series often up to 114 µM), for the others: at the top dose activity change, negative = inhibition, hits mostly inhibitors | 360,000 tested, 4.4% active; further: on the % scale 0 is the no-effect control and ±100 the full control effect; nearly all actives have a fitted effect of over 60% in size
#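 Protein-peptide AlphaScreen: BAZ2B 50 nM, b-H3K14Ac 50 nM, 1x PBS pH 7.4 + 0.01% Tween-20. Preincubation 30 min RT; cpd 30 min RT (top 110 uM); beads 20 min RT, light-protected.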
# G9a inh = inhibitors of human histone lysine methyltransferase G9a | Potency, µM (top dose mostly 102 µM), inactives show at the highest dose activity, negative = inhibition, most hits filed as inhibitors | Q96KQ7 | AID 504332 | G9a H3K9 monomethylation, AlphaScreen, 2 h | 350,000 tested, 8.8% active; further: on the % scale 0 is the no-effect control and ±100 the full control effect; nearly all actives have a fitted effect of over 75% in size
#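 Quantitative HTS format: methyltransferase activity on a biotin-tagged H3K9 peptide is measured by AlphaScreen, using a rabbit anti-monomethyl-H3K9 antibody with streptavidin donor and anti-IgG acceptor beads. Final levels are 20 nM enzyme, 500 nM peptide, 20 uM SAM; 2 h RT.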
# HP1b binding inh = blocks HP1-beta chromodomain binding to methylated histone tails; 390,000 tested, 0.56% active; P83916; Potency, µM (highest dose often 114 µM), inactives show top-dose activity change, negative = inhibition, usual class: inhibitors; AID 540317; AlphaScreen HP1-beta / biotin-H3K9me3 peptide binding; further: nearly all actives have a fitted effect of over 70% in size
#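 Compound inhibition of the preformed complex between 50 nM HP1-beta and 50 nM biotinylated H3K9me3 peptide was read by AlphaScreen. Buffer was PBS pH 7.4 with 0.01% Tween-20. Incubations ran 30 min at room temperature, with 10 ug/mL donor/acceptor beads.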
# JMJD2A Tudor inh = inhibitors of human JMJD2A Tudor domain | 390,000 tested, 4.4% active | AlphaScreen JMJD2A-Tudor / H3K4me3 peptide binding | Potency, µM (titrated, usually from 114 µM), inactives show at the highest dose activity change, negative = inhibition, actives largely listed as inhibitors | O75164; further: on the % scale 0 is the no-effect control and ±100 the full control effect; nearly all actives have a fitted effect of over 50% in size
# PLK1 PBD inh = PLK1 (human) polo-box domain binding inhibition. P53350. Plk1 PBD binding of FITC phosphopeptide, fluorescence polarization. Potency, µM, for inactives: max response, negative = inhibition, most hits filed as inhibitors. 360,000 tested, 2.8% active; further: series mostly up to about 57 µM; on the % scale 0 is the no-effect control and ±100 the full control effect; nearly all actives have a fitted effect of over 65% in size
# ALOX12 inh = blocks human arachidonate 12S-lipoxygenase | P18054 | purified 12hLO, xylenol orange hydroperoxide absorbance | Potency, µM (doses to about 108 µM), without a hit: top-dose activity change, negative = inhibition, most hits filed as inhibitors | 580,000 tested, 1.1% active; further: on the % scale 0 is the no-effect control and ±100 the full control effect
#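 Purified human 12hLO at 150 nM in 25 mM Hepes, 0.01% Triton X-100, pH 7.0, preincubated 15 min at room temperature with compound. Reaction started with 40 uM arachidonic acid, 30 min at room temperature. Hydroperoxide measured by Fe-xylenol orange, 573/405 nm absorbance ratio.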
# * = called active by the depositor; ? = inconclusive; · = no result given; [ ] = dose if it differs, or a comment. Only some compounds are listed: those with a hit (about 9% of all), similar ones and a draw of the others. The call rests on the fitted dose curve; in most records, active means well fitted curve in the direction sought with a large enough effect; inconclusive means small, poorly fitted or top-dose-only effect, or another doubt; inactive means no such curve, though single readings can be large; an effect the other way counts as inactive or inconclusive. Potency means the concentration at half of the fitted maximal effect.
SMILES,BAZ2B inh,G9a inh,HP1b binding inh,JMJD2A Tudor inh,PLK1 PBD inh,ALOX12 inh
O=C(Nc1ccccc1)N1CCC2(CC1)CC(N1CCOCC1)CCO2 (stereo not given),·,·,·,·,·,-4.5%
Cc1onc(-c2c(F)cccc2Cl)c1C(=O)NCc1ccco1,-30.3%,-18.4%[59 µM],30.6%,5.2%,-1.3%,13.9%
COc1cc(/C=C2/C(=N)N3C(c4ccccc4)=CSC3=NC2=O)ccc1OCC(=O)O,50.1µM*,·,-31.1%,?,?,-28.0%
Cc1ccc2c(ccc(=S)n2C)c1,?,39.8µM*,39.0%,-18.6%,-5.9%,?
C=C(C)C(=O)Nc1cccc(C2=NOC3(C2)C[C@@H](C(N)=O)N(C(=O)c2cc([N+](=O)[O-])cc([N+](=O)[O-])c2)C3)c1 (stereo not given in full),28.2µM*,?,20µM*,28.2µM*,?,-13.3%
O=C(O)c1cccc(Nc2ccncc2[N+](=O)[O-])c1,-18.0%,2.7%,29.1%,20µM*,23.8µM*,0.0%
CCCCN(CCCC)Cc1cc(=O)oc2cc(OC)ccc12,·,·,·,·,-12.4%,?
CCC(C)N=C1CC(C)(C)CC(=O)/C1=C(/O)Cc1ccccc1 (stereo not given),-5.0%,2.4%[59 µM],37.5%,2.1%,-3.8%,1.5%
CS(=O)(=O)N1CCc2ccc(C(=O)Nc3ccc(Cl)c(C(F)(F)F)c3)cc21,·,·,·,·,·,-8.4%
Cc1ccc(Cn2c(C3CCN(C(=O)c4ccccn4)CC3)n[nH]c2=O)cc1,·,·,·,·,·,2.8%
CCC(=O)Nc1cccc(NC(=O)c2cnn(-c3ccc(F)cc3)c2C(F)(F)F)c1C,·,·,·,·,·,0.9%
O=c1c2cc(Br)cc(Br)c2oc2nc3n(c(=O)c12)CCCS3,3.0%,21.3%[59 µM],·,·,·,·
O=[N+]([O-])c1ccc(S(=O)(=O)Nc2nc(-c3ccccc3)cs2)cc1,?,·,-11.0%,?,?,-19.4%
CC(C)C(NS(=O)(=O)c1cccc2cccnc12)C(=O)Nc1ccc(OC(F)(F)F)cc1 (stereo not given),-18.8%,-14.7%[59 µM],56.0%,-15.0%,·,?
CN1CCN(CCC(=O)Nc2cccc(Br)c2)CC1,-29.7%,56.2µM*,19.8%,-9.2%,-13.9%,?
c1ccc(-c2noc(-c3cncnc3NCc3ccco3)n2)cc1,·,·,·,·,·,17.5%
COC(=O)c1ccccc1,·,·,·,·,·,2.2%
CC(=O)c1ccccc1OCCCN1CCCCC1,50.1µM*,11.2µM*,?,3.16µM*,-9.1%,?
O=C(O)c1cccc(Nc2nc3ccccc3nc2NS(=O)(=O)c2ccc(Br)cc2)c1,·,·,·,·,·,12.6µM*
O=C(NC(=S)N1CCCC1)c1ccc(Cl)cc1Cl,-20.4%,10.8%,22.2%,-3.2%,4.0%,0.0%
C/C(O)=C(\C#N)c1nnc2n1CCCCC2,56.2µM*,10µM*,9.1%,?,-1.0%,?
CCCCc1cc(=O)oc2cc(C)cc(OC(C)C(=O)NCc3ccncc3)c12 (stereo not given),-6.0%,5.9%[0.0925 µM],20.4%,-10.7%,4.5%,0.8%
COc1cccc(CC(=O)N2CCC3(CC2)NC(=O)N(c2cccc(Cl)c2)N3)c1,·,·,·,·,·,1.41µM*
CCC(C)NCCOCCOc1ccc(Cl)cc1Br (stereo not given),-21.7%,2.24µM*,-19.0%,2.51µM*,-17.2%,?
CCOC(=O)Cn1c(=O)oc2cc(S(=O)(=O)N3CCN(c4ccccc4F)CC3)ccc21,-7.1%,-31.3%[59 µM],34.2%,-12.1%,·,-1.1%
C=CCNc1nc(-c2sc(NC(C)=O)nc2C)cs1,-32.8%,17.8µM*,2.3%,-30.1%,-21.1%,?

# High-throughput results (PubChem BioAssay)
